# Only some compounds are listed: those with a hit (about 21% of all), similar ones and a draw of the others.
# Shiga inhibitor: blocks Shiga toxin action in Vero cells. Vero cells, Shiga toxin protein synthesis inhibition reporter. inhibition, % at 38.7 µM. AID 2315. hit rate 9.2% among 290,000; in the data active = inhibition mostly above about 28%, no sharp cut-off; inactive = mostly below about 43%; note: 0% is about no effect
# Pf growth 48h: inhibits P. falciparum growth in the first generation, 48 h; P. falciparum luciferase growth in erythrocytes, 48 h; Potency, µM (highest dose often 28.7 µM), inactives show at the top dose activity change, negative = inhibition, actives largely listed as inhibitors; hit rate 5.9% among 310,000; AID 504832; note: potency is the fitted concentration of half-maximal effect; % is set by controls: 0 for no effect and ±100 for the full control effect
#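 Read-out is firefly luciferase luminescence from an integrated reporter in P. falciparum, so falling signal marks reduced parasite growth. Infected erythrocytes were at 2% hematocrit and 0.1% parasitemia (final) in Albumax-supplemented RPMI 1640.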
# NS1 function inh: blocks influenza NS1 protein function. Potency, µM (top dose mostly 46.1 µM), without a hit: at the highest dose activity, positive = more growth. hit rate 0.4% among 270,000; calls by dose curve; note: potency is the fitted concentration of half-maximal effect; actives are rising curves; nearly all actives have a fitted effect of over 50% in size
#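 A cell-based growth assay was used: compounds that relieve NS1-induced slow growth of budding yeast raise OD600. Assay medium was yeast nitrogen base with ammonium sulphate and -URA supplement, pH 6.0, with 2% galactose.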
# Pf growth 96h: P. falciparum growth inhibition at 96 hours. P. falciparum luciferase reporter growth, 96 h. Potency, µM (series often up to 28.7 µM), inactives show at the top dose activity change, negative = inhibition, usual class: inhibitors. hit rate 6.9% among 320,000. AID 504834; note: potency is the fitted concentration of half-maximal effect; % is set by controls: 0 for no effect and ±100 for the full control effect
#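 P. falciparum expressing integrated firefly luciferase, in erythrocytes at 2% hematocrit, 0.05% parasitemia, incubated with compounds 96 h at 37 C, 5% CO2. Growth inhibition read as loss of luminescence; two-generation exposure targets delayed-death apicoplast inhibitors.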
# Sm TGR inh: blocks Schistosoma mansoni thioredoxin glutathione reductase; purified TGR, DTNB reduction, TNB absorbance 405 nm; Potency, µM (doses to about 114 µM), for inactives: at the top dose activity change, negative = inhibition, most hits filed as inhibitors; hit rate 3% among 360,000; Q962Y6; note: potency is the fitted concentration of half-maximal effect; % is set by controls: 0 for no effect and ±100 for the full control effect; nearly all actives have a fitted effect of over 60% in size
#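 TGR 20 nM + NADPH 100 uM (dispensed conc.), cpd preinc 15 min RT; start with NADPH (500 uM addition) then DTNB (15 mM addition). Kinetic TNB absorbance, 405 nm filter. Four-parameter Hill fit across titration.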
# CHX counter: counter-screen hit for Shiga toxin inhibitors, cycloheximide. max response, %. cell reporter, cycloheximide protein synthesis inhibition counterscreen. hit rate 12% among 300,000; in the data active = max response mostly above about 13%, no sharp cut-off; inactive = mostly below about 14%; note: read at 38.3 µM for the half of the compounds with a filed dose; 0% is about no effect
# Numbers without * were called inactive; i = inactive; ? = inconclusive; / = no result given; [ ] = dose if it differs, or a comment. Unless noted, calls come from the whole dose curve; as a rule, active = well fitted curve in the direction sought with a large enough effect; inconclusive = small, poorly fitted or top-dose-only effect, or another doubt; inactive = no such curve, though single readings can be large; an effect the other way counts as inactive or inconclusive.
SMILES,Shiga inhibitor,Pf growth 48h,NS1 function inh,Pf growth 96h,Sm TGR inh,CHX counter
Cc1cccc(N(CC(=O)Nc2cccc(Cl)c2C)S(C)(=O)=O)c1C,/,/,/,/,2%,/
CCOc1ccc(S(=O)(=O)N2CCOCC2)cc1NC(=O)CSC(=S)N1CCCC1,/,?,/,?,-2%,/
O=C1Nc2cc(C(=O)NCC3CCCO3)ccc2S/C1=C/c1ccccc1F (configuration not stated),18,?,11%,?,2%,-1
CCN1C(=O)/C(=C/N2CCc3ccccc3C2)SC1=S,31,29%,2%,-19%,-5%,16*
COc1ccc([C@]23Cc4c(ccc5ccccc45)C(O2)C2=C(CC4(CCCCC4)OC2=O)O3)cc1,i,10%[5.75 µM],2%,?,17%[22.9 µM],-1
OCCC1CN(Cc2ccc(-n3cccn3)cc2)CCN1Cc1ccccc1 (configuration not stated),-8,-10%,-1%,8.3µM*,-19%,-2
Cc1ccc(OC(=O)Nc2ccccc2)cc1,65*,10µM*,/,68%,-3%,43*
CC[C@H](C)[C@H](NC(=O)[C@H](CO)NC(=O)[C@H](CC(C)C)NC(=O)[C@@H]1CCCN1C(=O)[C@@H]1CCCN1C(=O)[C@H](CC(=O)O)NC(=O)[C@@H](N)CC(=O)O)C(=O)N[C@@H](CC(=O)O)C(=O)N[C@@H](CC(C)C)C(=O)N[C@H](C(=O)N[C@@H](Cc1ccccc1)C(=O)N[C@@H](Cc1cnc[nH]1)C(=O)N[C@@H](CC(C)C)C(=O)N[C@@H](CC(C)C)C(=O)N[C@@H](CCCNC(=N)N)C(=O)N[C@H](C(=O)N[C@@H](CC(C)C)C(=O)N[C@@H](CC(C)C)C(=O)N[C@@H](CCC(=O)O)C(=O)N[C@@H](CC(C)C)C(=O)N[C@@H](C)C(=O)N[C@@H](CCCNC(=N)N)C(=O)N[C@H](C(=O)N[C@@H](CCC(N)=O)C(=O)N[C@@H](CO)C(=O)N[C@@H](CCC(N)=O)C(=O)N[C@@H](CCCNC(=N)N)C(=O)N[C@@H](CCC(=O)O)C(=O)N[C@@H](CCCNC(=N)N)C(=O)N[C@@H](C)C(=O)N[C@@H](CCC(=O)O)C(=O)N[C@@H](CCC(N)=O)C(=O)N[C@@H](CC(N)=O)C(=O)N[C@@H](CCCNC(=N)N)C(=O)N[C@H](C(=O)N[C@H](C(=O)N[C@@H](Cc1ccccc1)C(=O)N[C@@H](CC(=O)O)C(=O)N[C@@H](CO)C(=O)N[C@H](C(N)=O)C(C)C)[C@@H](C)CC)[C@@H](C)CC)[C@@H](C)O)[C@@H](C)O)[C@@H](C)O,-7,/,/,/,/,13
Cc1cc2cc3c(cc2nc1SCC(=O)O)OCCO3,-2,22%,-52%,?,-3%,-1
CNc1nnc(-c2ccc(N(C)C)cc2)s1,19,129%,-3%,-16%,1%,18*
O=C(NC1CCC(=O)N(CCSc2ccccc2)CC1)OCc1ccccc1 (configuration not stated),-1,13%,2%,?,-11%,-2
CCCn1c(C(C)Nc2nc(-c3ccc(Cl)c([N+](=O)[O-])c3)cs2)nc2ccccc21 (configuration not stated),-10,13µM*,22%,5.9µM*,-2%,-1
S=c1[nH]nc(-c2cccs2)n1/N=C/c1cn(-c2ccccc2)nc1-c1cccs1,3,60%,13%,56%,1%,12
CCOc1ccc(C(=O)NC(C)(C)CC)cc1,19,12%,-4%,-42%,/,11
Cc1cccc(OCc2nnc(SCC(=O)N3CCCCC3)o2)c1,-3,29%,?,-29%,4%,-2
CCCn1c(SCC#N)nc2c(c1=O)C1(CCCC1)Cc1ccccc1-2,-7,-21%,28%,4.7µM*,12%,-4
CC(=O)Nc1nc2ccccc2n1Cc1ccccc1C,-5,7.4µM*,-56%,34%,-10%,1
Cc1nn(Cc2c(F)c(F)c(F)c(F)c2F)c(C)c1NC(=O)c1ccc(COc2ccccc2Cl)cc1,6,-1%,14%,0%,1%,6
O=C(N[C@H]1CCC(=O)N([C@H](CSc2ccccc2)Cc2ccccc2)CC1)OCc1ccccc1,10,?,-13%,8.3µM*,-10%,7
CN1C(=O)C(CC(=O)N2CCN(C(c3ccccc3)c3ccccc3)CC2)N(C)C1=O (configuration not stated),11,12µM*,6%,?,0%,0
CCOC(=O)C1CCN(Cc2nc3ccc([N+](=O)[O-])cc3c(=O)n2-c2ccc(OC)cc2OC)CC1,-10,?,1%,2%,32µM*,8
O=C(Nc1ccc(OC(F)(F)F)cc1)c1cnc2n(c1=O)CCS2,21,73%,-31%,37%,-1%,16*
O=c1c2c(nc3n1CCCCC3)-c1ccccc1CC21CCCCC1,0,-17%,-2%,8.3µM*,5%,1
CCC12CN3CC(C)(CN(C1)C3c1c(C)[nH]c3ccccc13)C2=O (configuration not stated),/,/,/,/,1%,/
Cc1ccc2c(c1)COc1c3ccc(C(=O)NCCO)cc3nn1-2,74*,279%,-5%,16%,7%,61*
SMILES,Shiga inhibitor,Pf growth 48h,NS1 function inh,Pf growth 96h,Sm TGR inh,CHX counter
NC(=Nc1ccccc1)Nc1ccccc1,-11,-1%,2%,?,-1%,-2
CCC(=O)Nc1sc2c(c1C(N)=O)CCN(C(C)=O)C2,-7,-1%,-11%,8%,1%,0
COC(=O)c1sccc1NC(=O)Nc1ccccc1C,-19,12%,-18%,35%,3%,6
CN1C(=O)c2cccc(N(C)C)c2C1=O,24,-11%,2%,-8%,1%,-3
CC1(C)C[C@@H]2C[C@@](C)(CN2C(=O)c2cc(COc3cccc(C(F)(F)F)c3)on2)C1,42*,40%,-20%,27%,7%,12
O=C(CSc1nnc(COc2ccc(Cl)cc2Cl)o1)Nc1ccccn1,60*,32%,-67%,8%,-1%,28*
COc1ccc2c(c1)c1c(c(=O)n(-c3ccc(OC)c(OC)c3)c(=O)n1CC(=O)N1CCCC1)n2C,/,/,/,/,-7%,/
O=S(=O)(Nc1c(Br)cc(Br)c2cccnc12)C1CCCCC1,-1,/,/,/,/,-7
Cc1cccc(NC(=O)c2ccc(C3SCC(=O)N3CCc3ccccc3)cc2)c1C (configuration not stated),-5,/,-9%,8.3µM*,-1%,7
CCn1c(C(c2ccccc2)c2ccccc2)n[nH]c1=S,-13,/,7%,?,-17%,-5
CN(CCCCCCCCCCN(C)C(=O)Oc1cccc([N+](C)(C)C)c1)C(=O)Oc1cccc([N+](C)(C)C)c1,/,0.12µM*,/,0.074µM*,4%,/
COC(=O)c1ccccc1NC(=O)CSc1nccn1C,-14,47%,3%,-10%,3%,14
O=C(COC(=O)Cc1cccc(C(F)(F)F)c1)NC1CCS(=O)(=O)C1 (configuration not stated),/,?,/,17%,-1%,/
COc1ccccc1C/C(N)=N/OC(=O)c1cccc([N+](=O)[O-])c1C,21,9.3µM*,-40%,33%,-13%,15*
N#C/C(=C\c1c[nH]c2ccc(Br)cc12)c1ccccn1,22,?,4%,9.3µM*,5%,13
CCOC(=O)c1c(C)oc2c1cc(NS(=O)(=O)c1ccc(C)cc1)c1ccccc12,/,/,/,/,-1%,/
CC(CCc1ccc(O)cc1)NC(c1ccccc1)c1ccc(Cl)cc1 (configuration not stated),-25,9.3µM*,10%,?,8%,-4
Cc1c(C(=O)N(Cc2ccc(Cl)cc2)CC2CCCO2)oc2ccc(F)cc12 (configuration not stated),/,/,/,/,2%,/
c1ccc(-c2ncc(-c3ccn[nH]3)s2)cc1,93*,334%,/,475%,58%,46*
N=c1c2c(-c3ccccc3)c(-c3ccccc3)n(Cc3ccco3)c2ncn1Cc1ccccc1,12,/,1%,2.6µM*,-3%,3
Cc1noc(NS(=O)(=O)c2ccc(NC(=O)CCn3c(=O)oc4ccccc43)cc2)c1C,-17,12%,8%,0%,16µM*,-9
COc1cccc(-c2cc(C(=O)Nc3cnn(Cc4ccc(F)cc4)c3)no2)c1,10,5%,-4%,2.1µM*,-1%,10
